About 83,000 compounds went through this panel and 20% of them were active in at least one assay; those are over-represented in the sample as a whole.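 The test compound was applied at a single concentration to cells in 96-well plates for 48 hours, and percent growth was recorded.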 Unmarked numbers belong to inactive results. The source made the active and inactive calls. Rule for the calls: active = growth percent below 10; inactive = the rest.
How the values were obtained:
Assay in all cases: NCI-60 one-dose screen, 48 h (100 = growth as untreated, 0 = no growth, -100 = all killed)
Settings in all cases: 10 µM unless noted
HCT-15 colon = tested on: HCT-15 colon
HT29 colon = tested on: HT29 colon
SNB-75 CNS = tested on: SNB-75 CNS
SNB-19 CNS = tested on: SNB-19 CNS
U251 CNS = tested on: U251 CNS
PC-3 prostate = tested on: PC-3 prostate
SK-MEL-5 melanoma = tested on: SK-MEL-5 melanoma
UACC-62 melanoma = tested on: UACC-62 melanoma
LOX IMVI melanoma = tested on: LOX IMVI melanoma
SK-MEL-28 melanoma = tested on: SK-MEL-28 melanoma

Row | SMILES | growth (HCT-15 colon) | growth (HT29 colon) | growth (SNB-75 CNS) | growth (SNB-19 CNS) | growth (U251 CNS) | growth (PC-3 prostate) | growth (SK-MEL-5 melanoma) | growth (UACC-62 melanoma) | growth (LOX IMVI melanoma) | growth (SK-MEL-28 melanoma)
1 | CCOC(=O)c1sc(NC(=O)COc2cccc(/C=C3\Cc4ccc(Cl)cc4C3=O)c2)nc1C | 97.4% | 118% | 113% | 99.9% | 99.4% | 103% | 97.4% | 95.8% | 97.7% | 118%
2 | CCn1cnc(C[C@H](NC(=O)[C@H](CCCCNC(=O)Nc2cc(C(F)(F)F)cc(C(F)(F)F)c2)NC(=O)Nc2cc(C(F)(F)F)cc(C(F)(F)F)c2)C(=O)OC)c1 | 48.1% [100 µM] | -99.4% [100 µM] (active) | -36.4% [100 µM] (active) | -36.5% [100 µM] (active) | -100% [100 µM] (active) | -38.5% [100 µM] (active) | -100% [100 µM] (active) | -88.3% [100 µM] (active) | -100% [100 µM] (active) | -99.5% [100 µM] (active)
3 | CCSc1nc(Nc2ccc(S(=O)(=O)Nc3ccon3)cc2)c(C#N)c(-c2cccc(Br)c2)n1 | 87.3% | 91.8% | 93.3% | 100% | 81.1% | 79.6% | 85.4% | 91.5% | 94.1% | 103%
4 | COc1cc(/C=C/C(=O)c2c(C)n([O-])c3ccccc3[n+]2=O)cc(OC)c1OC | 30% | 65.4% | 81% | 50.8% | 47.7% | 25.5% | 21.3% | 54.7% | 50.9% | 79%
5 | COc1ccc(-c2cc(-c3nnc(SCC(=O)Nc4ccc(C(C)=O)cc4)n3-c3ccccc3)c3ccccc3n2)cc1OC | 102% | 94.7% | 102% | 113% | 101% | 98.7% | 109% | 111% | 98.1% | 113%
6 | Cc1cc2c(cc1C)[n+](Cc1ccc3ccccc3c1)cn2Cc1ccc2ccccc2c1 | -77.4% (active) | -83.3% (active) | -73.6% (active) | -77.2% (active) | -91.6% (active) | -84% (active) | -99.2% (active) | -80.5% (active) | -86.7% (active) | -91.9% (active)
7 | C=C1CCC2C(C)(COC(=O)CC)C(OC(=O)CC)CCC2(C)C1C/C=C1/C(=O)OCC1OC(=O)CC (stereo not given) | 0.0652% (active) | -73.2% (active) | -3.12% (active) | 62% | -72.3% (active) | 27.7% | 16.8% | 0.659% (active) | -99.1% (active) | -36.1% (active)
8 | COc1cc2c(cc1OC)C(CC1(O)CCCCC1)N(S(=O)(=O)c1ccc(C)cc1)CC2 (stereo not given) | 22.7% [100 µM] | 21.1% [100 µM] | 40.8% [100 µM] | 48.9% [100 µM] | 34.1% [100 µM] | 2.56% [100 µM] (active) | 18.7% [100 µM] | 27.4% [100 µM] | 29.3% [100 µM] | 55% [100 µM]
9 | COc1ccc(NC(=O)[C@@H]2C[C@H]2c2ccccc2)c(C(N)=O)c1 | 89.5% | 95.5% | 96.2% | 96.3% | 97.2% | 90.2% | 96.5% | 95.7% | 93.6% | 96.7%
10 | CCc1ccc(-c2nc(SCC(=O)NC3CCCCC3)n[nH]2)cc1 | 88.6% | 101% | 85.4% | 98.7% | 89.3% | 77.1% | 61.5% | 57.8% | 67.8% | 108%
11 | COc1cc(/C=C2\SC(N3CCCCC3)=NC2=O)ccc1OCCCCCCOc1ccc(/C=C2\SC(N3CCCCC3)=NC2=O)cc1OC | 25.5% | -13.8% (active) | 18.8% | 44% | -3.37% (active) | 34% | 10.3% | 17.6% | -44.7% (active) | 12.7%
12 | Cc1cc(-c2ccccc2)cc(C)n1 | 105% | 99% | 86.1% | 99.4% | 103% | 96.6% | 106% | 103% | 96.9% | 107%
13 | C[C@H](C(=O)N[C@@H](Cc1ccc(-c2ccccc2)cc1)C(=O)NC1CC(C)(C)N(C)C(C)(C)C1)c1ccc(-c2ccccc2)c(F)c1 | -81.2% (active) | -76.2% (active) | -29% (active) | -72.6% (active) | -74.7% (active) | -70.5% (active) | -94.7% (active) | -57.6% (active) | -83.8% (active) | -73% (active)

— PubChem BioAssay (NCI)
